Results published in the supplement of paper PMC11006884.
The full data set covers some 6,500 targets. This sample favours those with a hit. About 2% of all pairs of compound and target were hits.

Each target was assayed with COC(=O)C#Cc1ccccc1 [methyl 3-phenylpropiolate] (assay: log2 ratio of iodoacetamide-alkyne labeling of the cysteine site, DMSO over compound (competition); higher = stronger covalent engagement of the cysteine by the compound, active = 1 or more). Details: 500 µM; treatment time 1 h; system: HEK293T cell lysate.
Summary of the method: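 After 1 h at ambient temperature with vehicle or electrophile (500 µM), HEK293T lysate (2 mg/mL) was labelled for 1 h with iodoacetamide alkyne and clicked to sCIP-TMT reagents. Pooled samples were trypsin-digested overnight at 37 °C, streptavidin-enriched, acid-eluted and analysed by Orbitrap Eclipse LC-MS/MS with FAIMS, then quantified in FragPipe over three replicates with duplicate channels. A cysteine's log2 competition ratio is its mean control-channel over mean compound-channel reporter intensity. Cysteines quantified in only one replicate were not included.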

log2 ratio of iodoacetamide-alkyne labeling, active:
AKAP1 C389 (UniProt Q92667) 1.15, DHX38 C20 (UniProt Q92620) 1.36, PHIP C954 (UniProt Q8WWQ0) 1.46, ATXN7L3B C75 (UniProt Q96GX2) 1.03, NEK9 C11 (UniProt Q8TD19) 1.21, FIGNL1 C200 (UniProt Q6PIW4) 1.08, UniProt Q5VSL9_C418 1.22, AHCYL2 C353 (UniProt Q96HN2) 1.13

log2 ratio of iodoacetamide-alkyne labeling, inactive:
CPNE1 C53 (UniProt Q99829) -0.0731, SLFN11 C6 (UniProt Q7Z7L1) 0.329, NUP205 C877 (UniProt Q92621) 0.102, NIPBL C1876 (UniProt Q6KC79) 0.17, CAND1 C413 (UniProt Q86VP6) 0.304, UniProt Q86Y56_C409 0.492, UniProt Q6ZS17_C1137 0.0366, PIK3R4 C899 (UniProt Q99570) 0.087, MTHFD1L C291 (UniProt Q6UB35) 0.126, PDCD6IP C40 (UniProt Q8WUM4) 0.812, ARL6IP6 C48 (UniProt Q8N6S5) 0.392, UniProt Q69YQ0_C79 0.787, NIPBL C1795 (UniProt Q6KC79) -0.189, CRBN C78 (UniProt Q96SW2) 0.133, TSR2 C17 (UniProt Q969E8) 0.599, DHX29 C1025 (UniProt Q7Z478) 0.0649, ATRIP C74 (UniProt Q8WXE1) 0.563, TMCO6 C57 (UniProt Q96DC7) 0.394, GRWD1 C299 (UniProt Q9BQ67) 0.364, GPKOW C394 (UniProt Q92917) -0.0148, YOD1 C97 (UniProt Q5VVQ6) 0.146, RDH10 C272 (UniProt Q8IZV5) 0.324, TUBA1C C295 (UniProt Q9BQE3) 0.453, CCAR1 C579 (UniProt Q8IX12) 0.0854, ACD C406 (UniProt Q96AP0) 0.713, PBK C112 (UniProt Q96KB5) 0.35, FAF2 C194 (UniProt Q96CS3) 0.689
